Assay [1] is described as follows: Her2 expression decrease, cell viability multiplex – SKBR3 breast tumor cells, AlphaScreen, ATP viability, primary screen (AID 461;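 active = Her2 level under about 52% in both replicate screens, with viability over 70% of control, limit read from the data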;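 for Her2 level: lower value means less Her2 protein in the cells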;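 for viability: percent of carrier control wells set as 100% viability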). Conditions: SKBR3 Her2 protein level, 18-24 h, measured here: SKBR3 viability, ATP luminescence, at 10 µM.
Assay [2] has as its target Receptor tyrosine-protein kinase erbB-2 (Homo sapiens) (UniProt P04626). The description is as above. Conditions: 18-24 h, at 10 µM, stronger effect = lower value.
The nature of assay [3]: reduced viability of SK-BR-3 breast cancer cells – cell-based, 24 h, human, pilot screen (AID 572;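 active = viability at or below 10% of carrier control in both of two separate runs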;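 note: compound exposure lasted between 18 and 24 h rather than exactly 24 h; 100% = carrier-treated control wells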). To be noted: SK-BR-3 viability, CellTiter-Glo luminescence, at 10 µM, stronger effect = lower value. Background: In ATP-based viability assays light output follows the ATP content of the culture.
A short description of assay [4]: HUVEC growth inhibition – cell-based, human, primary screen (AID 575;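 active = viability at or below 30% in both replicate assays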;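 note: 100% = median of untreated cell wells with 0.1% DMSO on each plate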). Conditions: HUVEC proliferation, CellTiter-Glo luminescence, 72 h; at 10 µM; stronger effect = lower value.
The nature of assay [5]: H69AR cell proliferation blockers – human, duplicate replicates, primary screen (AID 580;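 active = viability at or under a set limit in both replicates, limit being median viability minus 3 SD, cut at about 48% in these data, passing the limit was not always enough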;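 note: 100% = mean luminescence of untreated wells and 0% = no signal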). Conditions: H69AR lung tumor cells viability, ATP luminescence, 72 h; at 10 µM; stronger effect = lower value.
Assay [6] is described as follows: MRP1 drug-resistance reversers in H69AR cells – cell-based, doxorubicin co-treatment, pilot screen (AID 601;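 active = viability loss from added drug above about 55%, and viability with drug at most 40%, in both replicates, limit read from the data, passing the limit was not always enough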). To be noted: CellTiter-Glo, 72 h, at 10 µM; for differential viability (reversal): stronger effect = higher value.
Assay [7] can be described thus: yeast transport mutant growth inhibition pilot in 384-well plates, post-Golgi transport modulator project (AID 636; in the data active = inhibition above about 31%). To be noted: absorbance 615 nm, about 18 h, stronger effect = higher value.
Assay [8] in a line: growth suppression of yeast trafficking mutant, preliminary HTS, modulators of trafficking downstream of Golgi apparatus project, 1536-format plate, OD 615 nm (AID 637; in the data active = inhibition above about 30%). To be noted: yeast transport mutant growth, absorbance 615 nm, 18 h; stronger effect = higher value.
The nature of assay [9]: S. cerevisiae growth inhibition in permissive medium (OD615), pilot counter-assay for S. cerevisiae lifespan shortening project, permissive growth control (AID 705). To be noted: OD615, 24 h, at 10 µM, stronger effect = higher value.
Assay [10] in a line: S. cerevisiae growth inhibition in restrictive medium, OD615, pilot screen, restrictive growth control, yeast lifespan reduction project (AID 706;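 active = growth inhibition above a set limit, 3 SD over mean compound inhibition, in both replicates, cut at about 43% in these data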;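 note: modified DeaD lifespan yeast strain shifted to restrictive glucose medium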). Conditions: OD615, 48 h, at 10 µM, stronger effect = higher value.
Assay [11] in a line: doxorubicin toxicity protection in MRP-1 cells – H69AR cells, CellTiter-Glo, duplicate, MRP-1 activator project, pilot screen (AID 807;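 active = viability increase at or above a cutoff of the median across tested compounds plus 3 SD, cut at about 8.5% in these data, passing the limit was not always enough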;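 note: compound pretreatment 18-22 h then 72 h combined with doxorubicin; 0% = doxorubicin alone and 100% = vehicle without doxorubicin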). To be noted: H69AR viability with doxorubicin, CellTiter-Glo luminescence; at 10 µM; stronger effect = higher value.
Assay [12] is described as follows: viability of HCT116 without oncogenic beta-catenin – human colon tumor cells, pilot screen (AID 823;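 active = cell viability at or below a set limit in both duplicate runs, the limit being the all-compound median minus 4 SD, cut at about 23% in these data, passing the limit was not always enough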;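 note: 0% = wells killed by 20 µM Hyamine and 100% = untreated DMSO cell wells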). Conditions: HCT116 beta-catenin knockout viability, CellTiter-Glo, 60 h; at 10 µM; stronger effect = lower value.
The nature of assay [13]: viability of PTEN-null HCT116 cells – cell-based, HCT116 clonal line, CellTiter-Glo, pilot screen (AID 824;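 active = viability at or below 27.92% in each of two runs, the all-compound median minus 4 SD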;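 note: 0% = 20 µM Hyamine control and 100% = vehicle cell control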). To be noted: HCT116 PTEN-deleted viability, 60 h, at 10 µM, stronger effect = lower value.
A short description of assay [14]: RAM pathway blockade in budding yeast – dse1pr::URA3 reporter, 5-FOA selection, pilot screen (AID 869;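 active = inhibition over a set limit, the all-compound mean plus 3 SD, in both replicate runs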;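 note: 0% = DMSO wells with no growth and 100% = 10 µM 1-NA-PP1 with full growth; RAM network block rescues cells from 5-FOA so hits raise OD615 growth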). Conditions: S. cerevisiae dse1pr::URA3 5-FOA growth, OD615, 2 d; at 10 µM; stronger effect = higher value; strain carries analog-sensitive mutant Cbk1 kinase.
A short description of assay [15]: RAM signaling pathway blockade in yeast – S. cerevisiae, Pdr1DBD-CYC8 efflux-inhibited sensitized strain, primary screen (AID 1298;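 active = RAM network inhibition above 8.4% in each of two replicates, 3 SD over the compound average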;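 note: 0% = DMSO untreated cells without growth and 100% = 10 µM 1-NA-PP1 full growth; higher means more yeast growth rescued from 5-FOA killing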). To be noted: S. cerevisiae cbk1-as DSE1-URA3 strain, 5-FOA growth OD615, 2 d; at 50 µM; stronger effect = higher value.
Where [16] appears, read: H69AR cells + 2 uM doxorubicin, measured here: viability with 2 uM doxorubicin, stronger effect = lower value.
Where [17] appears, read: H69AR cells, compound alone cytotoxicity.

Consider 9 compounds from PubChem BioAssay.

A word on the viability: it is a read-out of living cells in per cent, often relative to untreated cells. Broadly, the inhibition is the change of the read-out against control, counted positive when it falls.

Records with an inconclusive call do not appear. Calls of active or inactive are those of the source.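 Rule for the calls, unless noted: active = growth inhibition above 25% in both replicates, a cutoff set 3 SD above the mean; inconclusive = above 25% in only one replicate; inactive = the rest.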

Sequence of Receptor tyrosine-protein kinase erbB-2 (Homo sapiens) (P04626 whole entry, looked up): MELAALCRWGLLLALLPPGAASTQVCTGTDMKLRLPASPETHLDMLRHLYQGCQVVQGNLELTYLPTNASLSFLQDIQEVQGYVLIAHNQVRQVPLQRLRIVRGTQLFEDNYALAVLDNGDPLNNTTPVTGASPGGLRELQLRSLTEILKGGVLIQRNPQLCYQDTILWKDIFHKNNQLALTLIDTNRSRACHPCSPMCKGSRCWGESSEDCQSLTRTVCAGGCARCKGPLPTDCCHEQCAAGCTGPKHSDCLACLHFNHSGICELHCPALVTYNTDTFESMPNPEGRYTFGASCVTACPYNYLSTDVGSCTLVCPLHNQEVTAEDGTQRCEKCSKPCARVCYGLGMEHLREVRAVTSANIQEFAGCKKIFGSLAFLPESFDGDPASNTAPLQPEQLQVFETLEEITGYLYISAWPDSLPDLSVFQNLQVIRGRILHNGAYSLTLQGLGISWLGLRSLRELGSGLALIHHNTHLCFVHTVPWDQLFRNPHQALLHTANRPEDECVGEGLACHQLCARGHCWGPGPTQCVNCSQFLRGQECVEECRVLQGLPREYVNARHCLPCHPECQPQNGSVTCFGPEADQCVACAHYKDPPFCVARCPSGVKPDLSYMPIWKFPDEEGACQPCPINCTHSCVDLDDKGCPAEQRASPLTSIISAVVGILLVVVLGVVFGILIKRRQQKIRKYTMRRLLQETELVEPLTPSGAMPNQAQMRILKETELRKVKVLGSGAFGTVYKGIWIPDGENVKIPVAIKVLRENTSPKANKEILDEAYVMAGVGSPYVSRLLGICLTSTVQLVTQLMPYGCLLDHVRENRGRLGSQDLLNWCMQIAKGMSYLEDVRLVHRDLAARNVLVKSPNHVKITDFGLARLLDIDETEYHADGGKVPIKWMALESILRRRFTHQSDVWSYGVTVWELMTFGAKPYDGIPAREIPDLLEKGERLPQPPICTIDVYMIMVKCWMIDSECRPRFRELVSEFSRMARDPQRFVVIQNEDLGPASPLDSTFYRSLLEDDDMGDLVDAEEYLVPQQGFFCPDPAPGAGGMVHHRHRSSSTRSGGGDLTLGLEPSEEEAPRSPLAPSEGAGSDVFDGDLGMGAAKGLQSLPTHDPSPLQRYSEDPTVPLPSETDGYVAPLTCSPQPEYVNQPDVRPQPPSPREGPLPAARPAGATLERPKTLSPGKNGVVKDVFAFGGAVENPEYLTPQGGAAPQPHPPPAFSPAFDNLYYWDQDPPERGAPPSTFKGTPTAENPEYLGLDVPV

For `CCOc1ccc(C2CC(c3ccccc3C)n3nc(N)nc3N2)cc1` (stereo not drawn), the viability in assay [1] is 87.5%; in assay [3], 87.5% (inactive); in [4], 87.9% (inactive); in assay [5], 87.9% (inactive); in assay [6] (setting [16]) it was 102%; in [6] (setting [17]) it was 87.9%. Also, the viability in assay [12] was 93.8% (inactive); in assay [13], 83.3% (inactive). Also, the Her2 level in [2] was 93.5% (inactive). In assay [6] (H69AR cells + 2 uM doxorubicin), the differential viability (reversal) was -14.3% (inactive). In addition, the inhibition was -2.82% (inactive) in assay [7], -3% (inactive) in assay [8] and 1.23% (inactive) in assay [14]. For the same compound, the growth inhibition was -4.05% (inactive) in assay [9] and 0.985% (inactive) in assay [10]. In addition, the viability increase in assay [11] is -1.27% (inactive). In addition, the RAM network inhibition in assay [15] was 5.2% (inactive).

On to `COc1ccc(-c2nc(CCNC(=O)c3ccco3)cs2)cc1OC`, for which the viability is 96.5% in assay [1]; 96.5% (inactive) in [3]; 89.2% (inactive) in [4]; 77.9% (inactive) in assay [5]; 77.4% in [6] (setting [16]); 77.9% in assay [6] (setting [17]). Moreover, the figures for the viability in [12] and in assay [13] were 95.3% (inactive) and 87.7% (inactive), respectively. Also, the Her2 level in assay [2] is 102% (inactive). The differential viability (reversal) in assay [6] (H69AR cells + 2 uM doxorubicin) is 0.52% (inactive). The figures for the inhibition in [7], in assay [8] and in assay [14] were -4.67% (inactive), -2.95% (inactive) and 0.415% (inactive), respectively. The growth inhibition in assay [9] was -4.64% (inactive); in assay [10] it was -8.75% (inactive). In addition, in [11], the viability increase was -3.3% (inactive). For the same compound, the RAM network inhibition in assay [15] is -1.56% (inactive).

`Cc1cc(N=Cc2cc(Br)ccc2O)no1`: the viability in [1] was 108%; in assay [3] it was 108% (inactive); in [4], 74.4% (inactive); in [5], 73.1% (inactive); in assay [6] (setting [16]) it was 102%; in assay [6] (setting [17]), 73.1%. The viability is 90.8% (inactive) in [12] and 95.8% (inactive) in assay [13]. For the same compound, the Her2 level in assay [2] was 118% (inactive). Also, the differential viability (reversal) in assay [6] (H69AR cells + 2 uM doxorubicin) was -28.9% (inactive). Besides, the inhibition was -3.72% (inactive) in [7], -6.67% (inactive) in [8] and 0.26% (inactive) in [14]. Further, the growth inhibition was -13% (inactive) in assay [9] and -22.7% (inactive) in assay [10]. Besides, in assay [11], the viability increase was -2.84% (inactive). Besides, the RAM network inhibition in [15] is -1.15% (inactive).

Take `N#Cc1ccc(-c2csc(NC(=O)C3CC3)n2)cc1`: the viability in assay [1] was 95.5%; in assay [3], 95.5% (inactive); in assay [4], 109% (inactive); in assay [5] it was 91.9% (inactive); in assay [6] (setting [16]) it was 85.1%; in assay [6] (setting [17]) it was 91.9%. Besides, the viability in assay [12] is 103% (inactive); in [13], 88.9% (inactive). Also, the Her2 level in assay [2] is 91% (inactive). Besides, the differential viability (reversal) in [6] (H69AR cells + 2 uM doxorubicin) is 6.75% (inactive). The inhibition in [7] was -2.93% (inactive); in assay [8], 0.16% (inactive); in [14], 2.53% (inactive). In addition, the values for the growth inhibition in [9] and in assay [10] were -18.1% (inactive) and -2.02% (inactive), respectively. Further, in [11], the viability increase is 3.47% (inactive). For the same compound, the RAM network inhibition in assay [15] was 4.29% (inactive).

As for `CC(=O)c1cc2c(cc1NC(=O)CN1CCN(C(=O)c3ccco3)CC1)OCO2`, the viability in assay [1] is 90%; in [3], 90% (inactive); in assay [4], 92.5% (inactive); in [5] it was 86.3% (inactive); in [6] (setting [16]) it was 89.5%; in assay [6] (setting [17]), 86.3%. The viability in assay [12] is 98.2% (inactive); in assay [13], 97% (inactive). The Her2 level in assay [2] is 120% (inactive). Also, the differential viability (reversal) in assay [6] (H69AR cells + 2 uM doxorubicin) was -3.21% (inactive). The figures for the inhibition in assay [7], in assay [8] and in assay [14] were -5.47% (inactive), -3.5% (inactive) and 2.79% (inactive), respectively. Further, the growth inhibition is 0.565% (inactive) in assay [9] and -17.1% (inactive) in assay [10]. In addition, the viability increase in assay [11] was -3.21% (inactive). In assay [15], the RAM network inhibition was 0.37% (inactive).

With `O=C(Cn1cc2c(n1)CCCC2)NCCc1ccccc1`, the viability was 105% in assay [1]; 105% (inactive) in [3]; 103% (inactive) in assay [4]; 88.4% (inactive) in assay [5]; 111% in assay [6] (setting [16]); 88.4% in [6] (setting [17]). Further, the figures for the viability in assay [12] and in assay [13] were 106% (inactive) and 95.3% (inactive), respectively. In addition, the Her2 level in assay [2] was 100% (inactive). Further, in assay [6] (H69AR cells + 2 uM doxorubicin), the differential viability (reversal) was -22.7% (inactive). The inhibition in [7] is -1.6% (inactive); in [8] it was -4.33% (inactive); in assay [14], 1.38% (inactive). In addition, the values for the growth inhibition in assay [9] and in assay [10] were -2.47% (inactive) and -9.12% (inactive), respectively. Besides, in assay [11], the viability increase is -0.17% (inactive). The RAM network inhibition in assay [15] was 1.42% (inactive).

In the case of `Cc1cccc(-n2nc3c(c2NC(=O)CCC2CCCCC2)CS(=O)C3)c1C` (stereo not drawn), the viability in assay [1] is 95%; in [3], 95% (inactive); in assay [4], 86.3% (inactive); in assay [5] it was 90.9% (inactive); in [6] (setting [16]), 89.3%; in [6] (setting [17]), 90.9%. Besides, the viability in assay [12] was 91.8% (inactive); in [13] it was 92.1% (inactive). For the same compound, the Her2 level in assay [2] is 94.5% (inactive). The differential viability (reversal) in assay [6] (H69AR cells + 2 uM doxorubicin) is 1.55% (inactive). The results for the inhibition in assay [7], in assay [8] and in assay [14] were -4.13% (inactive), 1.33% (inactive) and 1.02% (inactive), respectively. Also, the growth inhibition is -8.41% (inactive) in assay [9] and 1.94% (inactive) in assay [10]. For the same compound, the viability increase in assay [11] is -1.85% (inactive). Moreover, in [15], the RAM network inhibition is 1.36% (inactive).

Consider `O=C(CCN1C(=O)c2ccccc2C1=O)NCCN1CCOCC1`, for which the viability in assay [1] is 105%; in [3], 105% (inactive); in assay [4], 86.3% (inactive); in [5], 95.3% (inactive); in assay [6] (setting [16]), 101%; in assay [6] (setting [17]), 95.3%. Also, the viability is 93.8% (inactive) in [12] and 104% (inactive) in [13]. In [2], the Her2 level is 119% (inactive). In addition, the differential viability (reversal) in assay [6] (H69AR cells + 2 uM doxorubicin) was -5.16% (inactive). The figures for the inhibition in assay [7], in assay [8] and in [14] were 1.95% (inactive), -9.5% (inactive) and 0.42% (inactive), respectively. The growth inhibition in assay [9] was -11.9% (inactive); in assay [10], -6.59% (inactive). Besides, the viability increase in assay [11] is 0.61% (inactive). The RAM network inhibition in assay [15] was 2.35% (inactive).

As for `CCSc1nnc(N2C(=O)CC(c3ccsc3)C3=C2CC(C)(C)CC3=O)s1` (stereo not drawn), the viability in assay [1] was 89%; in [3], 89% (inactive); in [4], 81.3% (inactive); in assay [5], 89% (inactive); in assay [6] (setting [16]), 104%; in assay [6] (setting [17]), 89%. Further, the viability is 103% (inactive) in [12] and 94.9% (inactive) in assay [13]. For the same compound, the Her2 level in [2] is 108% (inactive). In addition, in assay [6] (H69AR cells + 2 uM doxorubicin), the differential viability (reversal) was -15% (inactive). For the same compound, the inhibition in assay [7] was -6.67% (inactive); in assay [8], 9.5% (inactive); in [14], 0.195% (inactive). The growth inhibition in [9] was 2.55% (inactive); in assay [10] it was 0.01% (inactive). In addition, the viability increase in assay [11] was -1.55% (inactive). Further, the RAM network inhibition in [15] was 3.19% (inactive).
